From PubChem BioAssay
IL-1B inflam inh: qHTS for Inhibitors of Inflammasome Signaling: IL-1-beta AlphaLISA Primary Screen | THP-1 LPS/ATP IL-1B secretion, AlphaLISA, 16 h; stronger effect = lower value | activity change, % at 57.5 µM | hit rate 4.7% among 360,000; in the data active = activity change below about -50%; inconclusive = mostly about -30% to -49%
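Secreted IL-1B measured by AlphaLISA bead assay after 16 h compound exposure of THP-1 cells; compounds (final up to 57.5 uM) added 1 h before LPS (250 ng/mL) and ATP (1.25 mM) stimulation; lower signal means less secretion.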
TDP1 cell noCPT: qHTS for Inhibitors of human tyrosyl-DNA phosphodiesterase 1 (TDP1): qHTS in cells in absence of CPT | DT40 Tdp1-/- hTDP1 cells, no CPT, ATP luminescence, 48 h | Potency, µM (series often up to 46.2 µM), for the others: top-dose activity change, negative = growth inhibition, hits mostly inhibitors | hit rate 15% among 420,000 | AID 686978, 2013; also: potency is read from the fitted curve at half-maximal effect; nearly all actives have a fitted effect of over 55% in size
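Growth of hTDP1-complemented DT40 Tdp1-knockout cells is measured by ATP luminescence after at least 48 hr compound exposure at 37 °C, with DMSO substituting for the 20 nM CPT used in the parallel screen.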
HT1080-NT tox: qHTS for induction of synthetic lethality in tumor cells producing 2HG: qHTS for the HT-1080-NT fibrosarcoma cell line | HT-1080-NT fibrosarcoma viability, CellTiter-Glo ATP luminescence, 48 h | Potency, µM (titrated, usually from 46.1 µM), for inactives: top-dose activity, negative = less viability, usual class: cytotoxic | hit rate 1.6% among 360,000 | AID 686970, 2013;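 also: NT is the 2HG producing partner of a matched IDH1 knockdown line; potency is read from the fitted curve at half-maximal effect; 0% = DMSO-treated cells and -100% = media-only wells without cells; nearly all actives have a fitted effect of over 55% in size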
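750 cells/well, RPMI + 5% FBS; 2 h settle, compound pin-transfer, 48 h at 37 degrees C. CellTiter-Glo 10 min RT, luminescence. Normalized to DMSO and media-only wells.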
HT1080 IDH1KD tx: qHTS for induction of synthetic lethality in tumor cells producing 2HG: qHTS for the HT-1080-IDH1KD cell line | HT-1080 IDH1 knockdown viability, ATP luminescence, 48 h | Potency, µM (top dose mostly 46.1 µM), without a hit: at the highest dose activity, negative = toxicity, usual class: cytotoxic | hit rate 2% among 360,000;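 also: potency is read from the fitted curve at half-maximal effect; 0% = DMSO wells and -100% = cell-free medium wells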
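% activity derives from luminescence (CellTiter-Glo), normalised to DMSO and no-cell wells. HT-1080-IDH1KD cells, 750/well, had 48 h compound exposure at 37 °C.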
DT40 TDP1 CPT: qHTS for Inhibitors of human tyrosyl-DNA phosphodiesterase 1 (TDP1): qHTS in cells in presence of CPT; chicken DT40 Tdp1-/-;hTDP1 cells + 20 nM CPT, ATP luminescence, 48 h; Potency, µM (titrated, usually from 46.2 µM), for the others: top-dose activity change, negative = growth inhibition, most hits filed as inhibitors; hit rate 12% among 420,000; also: potency is read from the fitted curve at half-maximal effect; nearly all actives have a fitted effect of over 55% in size
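Chicken DT40 Tdp1-/- cells stably complemented with human TDP1 were seeded at 400 cells/well in medium containing 20 nM camptothecin, exposed to pin-transferred compounds, and grown at 37 °C for at least 48 hr. Viability was read as ATP luminescence.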
* marks the source's active call; other numbers are inactive results; ? = inconclusive; nt = no result given; [ ] = remark or other dose. An excerpt weighted towards active compounds, which were near 19% of everything screened. Unless noted, calls follow the shape of the dose curve; as a rule, active = well fitted curve in the direction sought with a large enough effect; inconclusive = small, poorly fitted or top-dose-only effect, or another doubt; inactive = no such curve, though single readings can be large; an effect the other way counts as inactive or inconclusive. Unless noted, % is scaled to controls: 0 for no effect and ±100 for the full control effect.

SMILES	IL-1B inflam inh	TDP1 cell noCPT	HT1080-NT tox	HT1080 IDH1KD tx	DT40 TDP1 CPT
Nc1cc(Cl)cc(Cl)c1	?	-1%	24%	-4%	0%
CN(N=Cc1ccc([N+](=O)[O-])cc1)c1ccccn1	-58*	?	14%	12%	?
CC(C)C(=O)c1cn(Cc2ccc(C#N)cc2)c2ccccc12	-10	?	-3%	-28%	29µM*
COc1ccccc1CNCCc1cccc(Cl)c1	nt	15µM*	-21%	-25%	18µM*
Cc1cc(OCC(=O)N2CCC(C(=O)NCC(C)C)CC2)c2c3c(c(=O)oc2c1)CCCC3	46	13µM*	13%	15%	-19%
COc1cc(/C=N/NP(=S)(c2ccccc2)c2ccccc2)ccc1O	60	-1%	-1%	-25%	-1%
Cc1[nH]n(-c2ccccc2)c(=O)c1C(c1ccc([N+](=O)[O-])cc1)c1c(C)[nH]n(-c2ccccc2)c1=O	-13	?	0%	5%	16µM*
CCOc1ccc(N=Cc2c(O)n(CCc3ccc(OC)c(OC)c3)c(=O)[nH]c2=O)cc1	9	16µM*	3%	3%	?
CC(=O)OO	nt	-9%	nt	nt	-23%
c1ccc(N2[C@@H]3CC[C@H]2c2ccncc2C3)cc1	?	7%	0%	11%	18%
O=c1n(Cl)c(=O)n(Cl)c(=O)n1Cl	nt	3%	nt	nt	7%
CC1CC2C(C(O)CC3(C)C(O)CCC23)C2(C)CCC(=O)C=C12 (centres undefined)	-5	-8%	4%	4%	15%
CCc1ccc(CNCCc2c[nH]c3ccccc23)cc1	-52*	26µM*	-17%	-1%	?
Cc1cc(C)cc(-n2c(/C=C/c3cccc(F)c3)nc3ccccc3c2=O)c1	nt	?	nt	nt	21µM*
COc1cc2c(c(OC)c1OC)-c1ccc(O)cc1[C@@H](NC(C)=O)CC2	50	0.16µM*	0.033µM*	0.016µM*	0.23µM*
O=C(Nc1nccs1)c1c(O)c2c(n(Cc3ccco3)c1=O)CCCC2	48	?	-6%	-1%	?
CCCCn1nnnc1C(CC)N1CCC2(CC1)C(=O)NCN2c1ccccc1 (centres undefined)	-3	?	7%	11%	?
COC(=O)C(C)NC(=S)N1CC2C[C@@H](C1)Cn1c2cccc1=O (some centres undefined)	-6	10%	-5%	2%	-13%
CC12CN3CC(C)(CN(C1)C3c1cccs1)C2O (centres undefined)	-2	1%	7%	13%	10%
C[C@H](CO)N1C[C@H](C)[C@@H](CN(C)C(=O)Oc2ccccc2)OCc2cnnn2CCCC1=O	19	-4%	14%	-2%	8%
Cc1ccc(NC(=O)N2CCN(c3cc(-c4noc(C)n4)ccc3C)CC2)c(F)c1	nt	16µM*	nt	nt	?
O=C1CSC2(CN3CCC2CC3)N1 (centres undefined)	12	12%	6%	11%	-1%
COC(=O)c1sc(NC(=O)/C=C/c2ccc(OC)c(OC)c2)c(C(=O)OC)c1C	nt	?	nt	nt	-9%
CCOC1=C2[C@@H](CN(S(=O)(=O)c3ccccc3C)[C@H]2c2ccc(Cl)cc2)[C@H]2C(=O)NC(=O)[C@H]2C1	9	?	0%	1%	?
CC(C)CCOP(=O)(c1ccc(N(C)C)cc1)C(O)c1ccccc1 (centres undefined)	14	?	-10%	2%	?
SMILES	IL-1B inflam inh	TDP1 cell noCPT	HT1080-NT tox	HT1080 IDH1KD tx	DT40 TDP1 CPT
Cc1cccc(CNCCc2c[nH]c3ccccc23)c1	-75*	13µM*	15µM*	?	16µM*
CSCCC(N=Cc1c(O)n(-c2ccc(F)cc2)c(=O)[nH]c1=O)C(=O)OC(C)(C)C (centres undefined)	4	-13%	-3%	1%	-4%
CSc1ccccc1C(=O)C1CCCN(Cc2cccc(C)n2)C1 (centres undefined)	-75*	?	?	?	?
Clc1cccc(N2CCNCC2)c1Cl	20	?	-22%	-18%	-16%
COCCCNC(=O)c1c(NC(=O)c2ccccc2Cl)n(Cc2ccccc2)c2nc3ccccc3nc12	-4	-14%	18%	0%	-5%
COP(=O)(OC)/C(C=O)=N/Nc1ccc([N+](=O)[O-])cc1	-2	1%	-17%	-11%	-18%
CC(=O)O[C@H]1C[C@H](O[C@H]2[C@@H](O)C[C@H](O[C@H]3[C@@H](O)C[C@H](OC4CC[C@@]5(C)C(CC[C@@H]6[C@@H]5CC[C@]5(C)[C@@H](C7=CC(=O)OC7)[C@@H](O)C[C@]65O)C4)O[C@@H]3C)O[C@@H]2C)O[C@H](C)[C@H]1O[C@@H]1O[C@H](CO)[C@@H](O)[C@H](O)[C@H]1O (some centres undefined)	nt	2.4µM*	nt	nt	3.3µM*
O=C(c1ccc(Cl)cc1)C1CCCN(Cc2ccc3ncccc3c2)C1 (centres undefined)	-11	16µM*	-23%	-28%	15µM*
